Measured values: PubChem BioAssay (NCATS)
Unmarked numbers belong to inactive results. Records with an inconclusive call do not appear. Active and inactive are the calls of the source. Unless noted, calls follow the shape of the dose curve; as a rule, active = well fitted curve in the direction sought with a large enough effect; inconclusive = small, poorly fitted or top-dose-only effect, or another doubt; inactive = no such curve, though single readings can be large; an effect the other way counts as inactive or inconclusive.

Experiments:
[1] = biological target: Lysosomal acid glucosylceramidase (Homo sapiens) (UniProt P04062); test: Glucocerebrosidase-p2 (AID 348; in the data active = potency below about 10 µM; also: potency is read from the fitted curve at half-maximal effect); conditions: purified GBA, blue fluorogenic substrate, 40 min
Chain of Lysosomal acid glucosylceramidase (Homo sapiens) (P04062 whole entry, looked up): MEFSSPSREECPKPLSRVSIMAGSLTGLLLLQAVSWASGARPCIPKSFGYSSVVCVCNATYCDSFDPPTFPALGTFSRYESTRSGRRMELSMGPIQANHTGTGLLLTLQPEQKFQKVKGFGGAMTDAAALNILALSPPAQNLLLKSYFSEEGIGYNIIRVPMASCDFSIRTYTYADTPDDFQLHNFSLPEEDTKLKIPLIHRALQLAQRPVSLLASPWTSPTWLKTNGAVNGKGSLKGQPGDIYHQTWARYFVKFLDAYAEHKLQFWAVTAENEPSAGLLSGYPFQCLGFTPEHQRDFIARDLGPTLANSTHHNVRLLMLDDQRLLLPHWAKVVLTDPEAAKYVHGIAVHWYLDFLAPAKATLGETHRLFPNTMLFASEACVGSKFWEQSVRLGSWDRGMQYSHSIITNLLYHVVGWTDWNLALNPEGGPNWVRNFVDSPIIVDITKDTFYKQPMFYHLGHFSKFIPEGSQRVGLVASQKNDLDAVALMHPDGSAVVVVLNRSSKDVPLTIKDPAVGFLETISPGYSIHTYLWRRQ
In short: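 Normal human glucocerebrosidase (0.2 nM) with blue fluorogenic substrate (80 uM final) in citrate/phosphate pH 5.9 with 10mM sodium taurocholate, 0.01% tween-20; 40 min RT, NaOH/glycine stop; fluorescence Ex 365/Em 440; AC50 from a titration from 0.6 nM upwards.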

[2] = AP1 Signaling Pathway (AID 357; active = well fitted curve in either direction with a large enough effect, not every such curve was filed as active;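 also: ME-180 reporter cells stimulated with EGF at its EC50 level; % is scaled to controls: 0 for no effect and ±100 for the full control effect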); conditions: ME-180 AP-1-bla reporter, EGF-induced, beta-lactamase ratio, 5 h; at 7.69 µM (top of the series) unless noted
In short: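 Read-out was the 460nm/530nm emission ratio (excitation 405nm) after CCF4 loading for 2.5 hours at room temperature. Cells carried an AP-1-driven beta-lactamase reporter, were stimulated with EC50 EGF plus compound for 5 hours, and AC50 values came from titrations.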

[3] = biological target: Cytochrome P450 1A2 (Homo sapiens) (UniProt P05177); test: p450-cyp1a2 (AID 410; calls by dose curve; also: potency is read from the fitted curve at half-maximal effect); conditions: recombinant CYP1A2, luciferin-ME demethylation, luminescence; series mostly up to 57 µM
Chain of Cytochrome P450 1A2 (Homo sapiens) (P05177 whole entry, looked up): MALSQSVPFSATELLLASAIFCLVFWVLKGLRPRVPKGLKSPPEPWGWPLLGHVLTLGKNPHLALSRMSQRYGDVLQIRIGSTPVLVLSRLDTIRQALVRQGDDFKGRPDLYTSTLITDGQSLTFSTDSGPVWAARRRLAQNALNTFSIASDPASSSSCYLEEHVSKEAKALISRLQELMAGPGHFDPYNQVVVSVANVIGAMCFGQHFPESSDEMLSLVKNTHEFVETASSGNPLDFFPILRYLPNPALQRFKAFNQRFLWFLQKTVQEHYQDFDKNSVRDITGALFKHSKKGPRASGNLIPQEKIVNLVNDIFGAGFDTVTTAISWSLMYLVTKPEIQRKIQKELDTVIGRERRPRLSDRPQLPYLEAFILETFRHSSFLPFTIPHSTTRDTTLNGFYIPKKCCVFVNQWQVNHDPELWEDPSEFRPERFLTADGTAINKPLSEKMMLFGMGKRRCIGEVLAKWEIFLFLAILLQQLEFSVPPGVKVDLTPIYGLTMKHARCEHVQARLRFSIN
In short: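 O-Demethylation of luciferin 6' methyl ether by human CYP1A2 is monitored as luciferase luminescence. Substrate sits at Km (100uM); enzyme is 20nM. Values are scaled to 57 uM furafylline as maximal inhibition.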

[4] = NFAT Signaling Pathway (AID 444; active = well fitted curve in either direction with a large enough effect, not every such curve was filed as active;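 also: carbachol stimulus at about its EC50 of 1 µM final; % is scaled to controls: 0 for no effect and ±100 for the full control effect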); conditions: Jurkat NFAT-bla M1, carbachol, beta-lactamase ratio, 5 h; at 7.69 µM (top of the series) unless noted
In short: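 Read-out: CCF4 FRET ratio (460 nm/530 nm) after 1 h RT dye loading, used for %activity and AC50 from titration series. Cells: Jurkat NFAT-β-lactamase/M1 line, treated with compound plus 1 uM carbachol for 5 h, 37 °C.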

[5] = Stat Signaling Pathway (AID 446; active = well fitted curve in either direction with a large enough effect, not every such curve was filed as active;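 also: ME-180 cervical cancer cells given 40 pM IL-6 alongside compound; SIE-controlled beta-lactamase reporter measured as 460/530 nm FRET emission ratio; % is scaled to controls: 0 for no effect and ±100 for the full control effect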); conditions: ME-180 (cervical carcinoma) SIE beta-lactamase reporter, IL-6 stimulated, 5 h; at 7.69 µM (top of the series) unless noted
In short: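 Overnight-plated ME-180 cells bearing a STAT Inducible Element beta-lactamase reporter; 5 h co-exposure to compound and 40 pM IL-6; values normalized to 300 pM IL-6 and 125 nM JAK inhibitor controls.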

[6] = biological target: Glucocorticoid receptor (Homo sapiens) (UniProt P04150); test: GR-GFP Redistribution (AID 450;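 active = compounds whose dose series gives a full or clear partial fitted curve of increased nuclear translocation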; also: potency is read from the fitted curve at half-maximal effect); conditions: U2OS GR-GFP nuclear translocation, laser cytometry, 2 h
Chain of Glucocorticoid receptor (Homo sapiens) (P04150 whole entry, looked up, the tested form may be a part): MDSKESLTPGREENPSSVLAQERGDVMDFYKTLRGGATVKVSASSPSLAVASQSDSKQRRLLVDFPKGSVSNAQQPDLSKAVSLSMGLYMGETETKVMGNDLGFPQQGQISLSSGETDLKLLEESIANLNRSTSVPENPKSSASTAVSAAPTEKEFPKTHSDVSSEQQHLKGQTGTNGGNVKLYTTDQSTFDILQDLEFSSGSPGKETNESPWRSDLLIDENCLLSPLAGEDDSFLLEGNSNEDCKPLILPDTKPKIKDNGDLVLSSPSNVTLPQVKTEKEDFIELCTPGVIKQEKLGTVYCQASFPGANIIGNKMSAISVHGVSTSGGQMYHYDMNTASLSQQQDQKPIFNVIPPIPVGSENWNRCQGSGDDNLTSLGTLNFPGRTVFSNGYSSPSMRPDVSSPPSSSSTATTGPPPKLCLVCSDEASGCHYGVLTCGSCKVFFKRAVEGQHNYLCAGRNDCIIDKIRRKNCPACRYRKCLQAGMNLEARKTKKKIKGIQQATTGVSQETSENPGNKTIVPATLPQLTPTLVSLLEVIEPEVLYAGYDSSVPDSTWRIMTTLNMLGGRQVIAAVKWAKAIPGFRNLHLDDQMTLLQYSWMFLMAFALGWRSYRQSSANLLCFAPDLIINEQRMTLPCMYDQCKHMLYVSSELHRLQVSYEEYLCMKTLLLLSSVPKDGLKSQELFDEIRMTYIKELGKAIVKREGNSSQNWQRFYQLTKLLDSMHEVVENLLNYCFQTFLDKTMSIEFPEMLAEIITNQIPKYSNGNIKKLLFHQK

[7] = biological target: Glucocorticoid receptor (Homo sapiens) (UniProt P04150); test: GR-EFC Redistribution (AID 451; calls by dose curve; also: potency is read from the fitted curve at half-maximal effect); conditions: CHO-K1 GR-EFC translocation, beta-gal luminescence, 2 h
In short: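 Translocation of GR-ED fusion to nuclear EA restores b-gal, read by luminescence after 1 h room-temperature detection. Engineered CHO-K1 biosensor cells, 1,000/well, exposed 2 h at 37 C to titrations up to 46 uM final.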

[8] = biological target: Mitogen-activated protein kinase 10 (Mus musculus) (UniProt Q61831); test: JNK3 AlphaScreen Assay (AID 530; active = well fitted curve in either direction with a large enough effect, not every such curve was filed as active;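 also: kinase came from lysate of stimulated human HepG2 cells; signal reports phosphorylation of biotinylated GST-cJun 1-79 at Ser73 with 10 µM ATP; % is scaled to controls: 0 for no effect and ±100 for the full control effect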); conditions: JNK3 lysate, c-Jun phosphorylation; series mostly up to 57.1 µM
In short: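 qHTS titrations with 15 min compound pre-incubation before adding ATP (10 uM final). Read-out: AlphaScreen of Ser73-phosphorylated biotin-GST-cJun using HepG2 lysate JNK3 activated by IL-1β and TNFα.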

[9] = biological target: 3',5'-cyclic-AMP phosphodiesterase 4B (Homo sapiens) (UniProt Q07343); test: qHTS Assay for Inhibitors of PDE-IV (AID 607; active = well fitted activation curve with a large enough effect in the main read-out, with a control signal flat, not every such curve was filed as active; also: % of control where 0% means no effect); conditions: HEK293 ACTOne CNG channel cells, membrane potential fluorescence; series mostly up to 22.9 µM
Chain of 3',5'-cyclic-AMP phosphodiesterase 4B (Homo sapiens) (Q07343 whole entry, looked up): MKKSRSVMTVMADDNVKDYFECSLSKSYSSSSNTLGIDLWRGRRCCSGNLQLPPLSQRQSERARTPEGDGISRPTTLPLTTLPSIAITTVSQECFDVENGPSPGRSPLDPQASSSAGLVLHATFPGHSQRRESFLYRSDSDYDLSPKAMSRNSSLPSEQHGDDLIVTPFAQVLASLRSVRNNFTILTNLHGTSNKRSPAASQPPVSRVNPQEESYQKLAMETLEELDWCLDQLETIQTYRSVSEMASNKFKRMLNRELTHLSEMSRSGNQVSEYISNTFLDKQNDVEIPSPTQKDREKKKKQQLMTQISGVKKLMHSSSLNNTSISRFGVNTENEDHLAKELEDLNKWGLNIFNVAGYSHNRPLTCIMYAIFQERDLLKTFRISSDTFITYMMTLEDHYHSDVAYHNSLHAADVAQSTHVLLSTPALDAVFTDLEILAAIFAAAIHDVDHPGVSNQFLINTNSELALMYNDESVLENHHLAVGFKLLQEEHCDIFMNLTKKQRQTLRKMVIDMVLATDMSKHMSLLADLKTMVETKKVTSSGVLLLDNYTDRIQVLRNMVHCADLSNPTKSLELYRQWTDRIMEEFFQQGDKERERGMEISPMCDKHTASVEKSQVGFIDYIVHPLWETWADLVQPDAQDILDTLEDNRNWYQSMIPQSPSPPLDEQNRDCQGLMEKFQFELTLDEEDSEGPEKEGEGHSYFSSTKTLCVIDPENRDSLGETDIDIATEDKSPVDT
In short: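 Live HEK293 cells with a modified cyclic nucleotide-gated (CNG) channel report intracellular cAMP via membrane-potential dye fluorescence (ex 535/em 590 nm). Endogenous PDE-IV was targeted. Compounds were tested at up to 22.9 uM final; RO 20-1724 100 uM served as control.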

[10] = biological target: Cytochrome P450 3A4 (Homo sapiens) (UniProt P08684); test: qHTS Assay for Activators of Cytochrome P450 3A4 (AID 885); conditions: recombinant CYP3A4, Luciferin-PPXE luminescence, 60 min; series mostly up to 57.1 µM; also: nearly all actives have a fitted effect of over 65% in size
Chain of Cytochrome P450 3A4 (Homo sapiens) (P08684 whole entry, looked up): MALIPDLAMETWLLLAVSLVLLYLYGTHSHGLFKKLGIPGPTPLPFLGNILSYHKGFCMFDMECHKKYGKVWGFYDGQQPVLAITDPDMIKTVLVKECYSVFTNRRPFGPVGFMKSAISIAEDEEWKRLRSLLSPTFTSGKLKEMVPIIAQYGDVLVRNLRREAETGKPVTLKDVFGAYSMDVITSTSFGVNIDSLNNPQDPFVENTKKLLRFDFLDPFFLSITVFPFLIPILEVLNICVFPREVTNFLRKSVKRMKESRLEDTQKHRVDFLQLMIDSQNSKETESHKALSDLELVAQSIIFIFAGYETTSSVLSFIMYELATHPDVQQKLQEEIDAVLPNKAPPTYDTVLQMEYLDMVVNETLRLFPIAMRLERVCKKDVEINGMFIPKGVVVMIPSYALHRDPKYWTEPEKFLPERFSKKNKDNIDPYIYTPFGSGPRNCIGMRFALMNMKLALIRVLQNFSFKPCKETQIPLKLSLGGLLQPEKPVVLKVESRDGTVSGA
In short: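 Using 20nM recombinant human CYP3A4 in potassium phosphate (200mM), substrate Luciferin-PPXE at 25uM, luminescent luciferin detection followed a 60-min RT NADPH reaction; data scaled to 57 uM ketoconazole.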

[11] = biological target: Dual specificity protein kinase CLK4 (Homo sapiens) (UniProt Q9HAZ1); test: qHTS Assay for Inhibitors of CDC-like Kinase 4 (Kinase-Glo Assay) (AID 1770); conditions: recombinant Clk4, Kinase-Glo ATP depletion luminescence; series mostly up to 66.7 µM; also: nearly all actives have a fitted effect of over 65% in size; also: potency is read from the fitted curve at half-maximal effect
Chain of Dual specificity protein kinase CLK4 (Homo sapiens) (Q9HAZ1 whole entry, looked up): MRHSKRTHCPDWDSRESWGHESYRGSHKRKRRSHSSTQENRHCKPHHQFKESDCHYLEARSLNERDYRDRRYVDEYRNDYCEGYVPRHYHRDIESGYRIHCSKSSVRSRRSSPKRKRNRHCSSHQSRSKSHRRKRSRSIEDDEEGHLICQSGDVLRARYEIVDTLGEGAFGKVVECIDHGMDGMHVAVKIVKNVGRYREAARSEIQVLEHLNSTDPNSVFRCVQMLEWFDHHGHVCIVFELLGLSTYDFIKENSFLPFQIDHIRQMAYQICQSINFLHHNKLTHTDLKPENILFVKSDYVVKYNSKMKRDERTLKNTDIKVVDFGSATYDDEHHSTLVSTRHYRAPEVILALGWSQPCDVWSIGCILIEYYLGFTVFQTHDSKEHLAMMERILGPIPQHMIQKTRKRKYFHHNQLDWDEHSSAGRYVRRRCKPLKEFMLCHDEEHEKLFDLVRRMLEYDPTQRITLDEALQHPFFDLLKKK
In short: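 Recombinant human Clk4 (25 nM) phosphorylated RS repeat peptide (100 uM) with 1 uM ATP in Tris pH 7.5/MgCl2/EGTA/DTT/Triton buffer for 4.5 h at room temperature. Residual ATP was quantified by Kinase-Glo luciferase luminescence.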

[12] = biological target: Dual specificity protein kinase CLK4 (Homo sapiens) (UniProt Q9HAZ1); test: qHTS Assay for Inhibitors of CDC-like Kinase 4 (ADP-Glo Assay) (AID 1771); conditions: recombinant CLK4, ADP-Glo luminescence; series mostly up to 80 µM; also: nearly all actives have a fitted effect of over 70% in size; also: potency is read from the fitted curve at half-maximal effect
In short: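 Compounds are pin-transferred onto substrate mix (100 uM RS peptide, 1 uM ATP), then 25 nM Clk4 is added. After 1 hr at room temperature, ADP-Glo reagent runs 45 min, detection reagent 30 min, then luminescence is read.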

[13] = biological target: Dual specificity protein kinase CLK4 (Homo sapiens) (UniProt Q9HAZ1); test: qHTS Assay for Inhibitors of CDC-like Kinase 4 (ADP-FP Assay) (AID 1795); conditions: Transcreener ADP fluorescence polarization; series mostly up to 50 µM; also: nearly all actives have a fitted effect of over 60% in size; also: potency is read from the fitted curve at half-maximal effect
In short: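 Recombinant human Clk4 (6.25 nM) phosphorylated RS repeat peptide (100 uM) with 1 uM ATP in Tris pH 7.5/MgCl2/EGTA/DTT/Triton buffer for one hour. ADP was quantified by Transcreener competitive fluorescence polarization against an ADP calibration curve.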

[14] = biological target: Ubiquitin carboxyl-terminal hydrolase 1 (Homo sapiens) (UniProt O94782); test: Inhibitors of USP1/UAF1: Pilot qHTS (AID 504865); conditions: purified USP1/UAF1, Ub-rhodamine cleavage fluorescence; series mostly up to 54.9 µM;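 also: rhodamine fluorescence freed from ubiquitin-rhodamine substrate followed over time; top concentration of the series differs between compounds; % is scaled to controls: 0 for no effect and ±100 for the full control effect; nearly all actives have a fitted effect of over 35% in size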
Chain of Ubiquitin carboxyl-terminal hydrolase 1 (Homo sapiens) (O94782 whole entry, looked up): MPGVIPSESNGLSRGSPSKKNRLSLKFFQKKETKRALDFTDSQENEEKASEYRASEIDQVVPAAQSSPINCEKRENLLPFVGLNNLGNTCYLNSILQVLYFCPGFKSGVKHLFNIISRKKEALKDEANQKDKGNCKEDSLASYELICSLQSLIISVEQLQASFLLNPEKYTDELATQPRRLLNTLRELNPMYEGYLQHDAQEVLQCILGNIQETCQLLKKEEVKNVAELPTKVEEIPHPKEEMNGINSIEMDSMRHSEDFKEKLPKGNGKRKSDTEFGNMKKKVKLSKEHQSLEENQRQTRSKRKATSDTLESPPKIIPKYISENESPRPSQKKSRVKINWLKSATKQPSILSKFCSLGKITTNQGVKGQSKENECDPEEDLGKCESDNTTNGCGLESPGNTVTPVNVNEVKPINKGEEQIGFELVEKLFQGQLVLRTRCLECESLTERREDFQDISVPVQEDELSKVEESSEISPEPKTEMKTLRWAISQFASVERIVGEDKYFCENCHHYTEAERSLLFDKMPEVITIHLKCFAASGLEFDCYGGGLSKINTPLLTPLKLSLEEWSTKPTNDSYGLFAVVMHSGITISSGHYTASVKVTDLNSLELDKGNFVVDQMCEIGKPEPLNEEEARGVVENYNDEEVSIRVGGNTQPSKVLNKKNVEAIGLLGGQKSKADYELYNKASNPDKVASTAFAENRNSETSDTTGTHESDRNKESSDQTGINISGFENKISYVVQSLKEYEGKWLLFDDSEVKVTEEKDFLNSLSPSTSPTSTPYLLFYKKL
In short: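 USP1/UAF1 complex (1nM) preincubated with compound 15 min at room temperature, then Ub-Rho substrate (150nM final) added. Fluorescence read kinetically at 480/540 nm, 6 reads every 60 seconds. Buffer: 50mM HEPES pH 7.8, 0.5mM EDTA, 0.1 mg/ml BSA, 1mM TCEP, 0.01% Tween-20.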

[15] = Primary qHTS for small molecule stabilizers of the endoplasmic reticulum resident proteome: Secreted ER Calcium Modulated Protein (SERCaMP) assay (AID 1508630); conditions: SH-SY5Y GLuc-SERCaMP (Gaussia luciferase released on ER calcium loss) secretion, thapsigargin, luminescence; series mostly up to 38.4 µM; also: % is scaled to controls: 0 for no effect and ±100 for the full control effect
In short: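 The SH-SY5Y reporter protocol was run at 3 concentrations up to 38.3 uM (primary) or 11 concentrations (follow-up): 16 h compound, 100 nM thapsigargin for 4 h, then extracellular luciferase luminescence.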

[16] = biological target: Cytochrome P450 3A4 (Homo sapiens) (UniProt P08684); test: qHTS Assay for Inhibitors and Substrates of Cytochrome P450 3A4 (AID 884); conditions: recombinant CYP3A4, Luciferin-PPXE luminescence; series mostly up to 57.1 µM; also: potency is read from the fitted curve at half-maximal effect; nearly all actives have a fitted effect of over 50% in size
In short: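 Luminescent readout of luciferin produced by CYP3A4 (20 nM) dealkylation of Luciferin-PPXE, 25 uM (its KM). NADPH-driven reaction ran 60 min at RT after 10 min compound preincubation; data scaled to 57 uM ketoconazole as 100% inhibition.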

[17] = biological target: Cytochrome P450 2C19 (Homo sapiens) (UniProt P33261); test: qHTS Assay for Inhibitors and Substrates of Cytochrome P450 2C19 (AID 899); conditions: recombinant CYP2C19, luciferin-H EGE luminescence; series mostly up to 57.1 µM; also: potency is read from the fitted curve at half-maximal effect; nearly all actives have a fitted effect of over 60% in size
Chain of Cytochrome P450 2C19 (Homo sapiens) (P33261 whole entry, looked up): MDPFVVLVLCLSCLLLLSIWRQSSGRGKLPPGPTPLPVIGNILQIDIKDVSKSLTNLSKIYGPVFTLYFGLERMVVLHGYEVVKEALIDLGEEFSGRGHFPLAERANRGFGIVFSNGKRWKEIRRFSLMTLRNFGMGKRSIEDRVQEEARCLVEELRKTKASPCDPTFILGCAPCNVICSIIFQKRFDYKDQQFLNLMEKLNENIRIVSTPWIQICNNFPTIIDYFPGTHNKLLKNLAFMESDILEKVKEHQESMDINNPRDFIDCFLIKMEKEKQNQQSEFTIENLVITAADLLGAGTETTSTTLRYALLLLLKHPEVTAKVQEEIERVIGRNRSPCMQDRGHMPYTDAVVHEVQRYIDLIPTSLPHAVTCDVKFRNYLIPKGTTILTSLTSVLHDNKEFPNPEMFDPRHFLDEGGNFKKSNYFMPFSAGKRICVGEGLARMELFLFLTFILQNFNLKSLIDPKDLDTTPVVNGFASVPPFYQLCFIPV
In short: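 5nM enzyme + 10uM Luciferin-H EGE (=KM), 50mM KPO4; cpd pin-transferred, 10 min 37C; NADPH regen, 60 min 37C; stopped w/ luciferin detection reagent, 20 min; luminescence. Normalized to 57uM ketoconazole (AC100).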

SMILES	Potency [1]	activity change, negative = inhibition [2]	Potency [3]	activity change, negative = inhibition [4]	activity, negative = inhibition [5]	Potency [6]	Potency [7]	Potency [8]	Potency [9]	Potency [10]	Potency [11]	Potency [12]	Potency [13]	Potency [14]	outcome [15]	Potency [16]	Potency [17]
COc1ccc(Oc2ncc3ncc(=O)n(C4CC4)c3n2)cc1	> 11.4 µM	-1.59%	5.01 µM (active)	5.04%	-19.9%	> 9.22 µM	> 46 µM	inactive	inactive	inactive	inactive	inactive	inactive	inactive	inactive	–	–
COc1ncc2nc(CCc3ccccc3)c(=O)n(CCc3ccccc3)c2n1	> 11.4 µM	-0.194%	3.98 µM (active)	-0.888%	-1.74%	> 9.22 µM	> 46 µM	inactive	–	inactive	inactive	inactive	inactive	inactive	inactive	3.16 µM (active)	7.94 µM (active)
O=c1c(-c2ccc(F)cc2)nc2cncnc2n1-c1ccccc1	> 11.4 µM	-2.6%	7.94 µM (active)	11.8%	-3.31%	> 9.22 µM	> 46 µM	inactive	–	inactive	inactive	inactive	inactive	inactive	inactive	–	–
COc1ccccc1CCn1c(=O)c(CCc2ccccc2)nc2cncnc21	> 11.4 µM	-16%	7.94 µM (active)	-21.1%	-8.11%	> 9.22 µM	> 46 µM	inactive	–	inactive	inactive	inactive	inactive	inactive	inactive	3.16 µM (active)	3.16 µM (active)
Cc1ccccc1-c1nc(NC2CC2)c2ccccc2n1	1.17 µM (active)	17.6%	0.501 µM (active)	-19.1%	-0.286%	> 46 µM	> 46 µM	inactive	–	inactive	12.6 µM (active)	11.2 µM (active)	10 µM (active)	inactive	inactive	3.98 µM (active)	–
COc1cccc(-c2nccc(NCc3cccnc3)n2)c1	> 11.4 µM	-20.9%	0.158 µM (active)	8.95%	-2.24%	> 46 µM	> 46 µM	–	inactive	inactive	7.08 µM (active)	7.08 µM (active)	6.31 µM (active)	inactive	inactive	1.26 µM (active)	–
